The panel holds about 83,000 compounds, 20% with a hit somewhere; the sample as a whole holds those more often.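 Step 1: grow cells in 96-well plates. Step 2: add test compound at a single concentration. Step 3: incubate 48 h. Step 4: record percent growth.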 The source made the active and inactive calls. The calls were made as follows: active = growth percent below 10; inactive = the rest.
Columns and labels:
Test in all cases: NCI-60 one-dose screen, 48 h (100 = growth as untreated, 0 = no growth, -100 = all killed)
Details in all cases: 10 µM
T-47D breast = tested on: T-47D breast
BT-549 breast = tested on: BT-549 breast
MDA-MB-435 melanoma = tested on: MDA-MB-435 melanoma
SW-620 colon = tested on: SW-620 colon
MCF7 breast = tested on: MCF7 breast
HCT-116 colon = tested on: HCT-116 colon
HCC-2998 colon = tested on: HCC-2998 colon
KM12 colon = tested on: KM12 colon
MDA-MB-468 breast = tested on: MDA-MB-468 breast

Measured: growth

CNCc1cccc2c1OCCCCCC[C@@](C)(O)CC1(CC1)S(=O)(=O)c1ccc(cc1)-c1cnc(N)c(n1)C(=O)N2
active: BT-549 breast -75.2% | MDA-MB-435 melanoma -95.2% | SW-620 colon -84.6% | MCF7 breast -90% | HCT-116 colon 0.182% | HCC-2998 colon -100% | KM12 colon -68.7% | MDA-MB-468 breast -98%
inactive: T-47D breast 33.7%

COC[C@@H](CC(C)C)N=C1N/C(=C\c2ccc3ncsc3c2)C(=O)N1C
inactive: MDA-MB-435 melanoma 22.1% | HCT-116 colon 14.5%
active: T-47D breast -7.71% | BT-549 breast 7.17% | SW-620 colon 2.99% | MCF7 breast -23.3% | HCC-2998 colon 5.06% | KM12 colon 9.52% | MDA-MB-468 breast -5.24%

CC(=C(c1ccc(OCCN2CCCCCC2)cc1)c1ccc(OCCN2CCCCCC2)cc1)c1ccc(Cl)cc1
active: T-47D breast -58.8% | BT-549 breast -65.5% | MDA-MB-435 melanoma -100% | SW-620 colon -61.1% | MCF7 breast -79.6% | HCT-116 colon -61.9% | HCC-2998 colon -97.8% | KM12 colon -73% | MDA-MB-468 breast -91.6%

N#Cc1c(Cl)nc(SCc2ccc(F)cc2)nc1-c1ccc(F)cc1
inactive: T-47D breast 66.8% | BT-549 breast 95.4% | MDA-MB-435 melanoma 99.1% | SW-620 colon 98.6% | MCF7 breast 82.6% | HCT-116 colon 81.5% | HCC-2998 colon 111% | KM12 colon 91.6% | MDA-MB-468 breast 112%

O=c1nc(-c2ccccc2)cc(-c2cc3ccccc3nc2Cl)[nH]1
active: SW-620 colon -63.6% | MCF7 breast 4.69% | HCT-116 colon -91.6% | KM12 colon -15.4%
inactive: T-47D breast 45.5% | BT-549 breast 12.9% | MDA-MB-435 melanoma 53.5% | HCC-2998 colon 44.9% | MDA-MB-468 breast 17.2%
